# Data published in PubChem BioAssay (NCATS).
# Records with an inconclusive call do not appear. A number with no mark means an inactive call. Active and inactive are the calls of the source. The call rests on the fitted dose curve; in most records, active means well fitted inhibition curve with a large enough effect; inconclusive means small, poorly fitted or top-dose-only effect; inactive means flat fitted curve, though single readings scatter.
# Tested on: HEK293
# Assay: Cytotoxic Profiling of Annotated Libraries Using Quantitative High-Throughput Screening (AID 1296008); further: nearly all actives have a fitted effect of over 60% in size
# Details: Five cell lines viability, CellTiter-Glo ATP luminescence, 48-72 h; max response: stronger effect = lower value
# In short: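 Cytotoxicity was measured as CellTiter-Glo ATP luminescence, read after 10 min at room temperature. Compound treatment of the cells lasted 48 or 72 hr at 37 degrees Celsius in a qHTS format.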
# On the % scale 0 is the no-effect control and ±100 the full control effect; potency means the concentration at half of the fitted maximal effect.
Compound,max response [%],Potency,outcome
Cc1cc2c(c(=O)[nH]1)OC(C(O)CC(C)C)O2 (configuration not stated),-7.89,–,–
C=CC1C(OC2OC(CO)C(O)C(O)C2O)OC=C2C(=O)N3C(C(=O)O)Cc4c([nH]c5ccccc45)C3CC21 (configuration not stated),0.732,–,–
CC(C(O)/C=C/C(C)(C)O)C1CCC2(C)C3C(=O)C=C4C(CCC(O)C4(C)C)C3(C)CCC12C (configuration not stated),-3.03,–,–
C[C@@H]1CC[C@]2(C(=O)OC3OC(CO)C(O)C(O)C3O)CC[C@]3(C)C(=CCC4[C@@]5(C)CC[C@H](O)[C@](C)(C(=O)O)C5CC[C@]43C)C2[C@]1(C)O (some centres not stated),-6.18,–,–
C=C1C(=O)O[C@@H]2/C=C(\C)C(=O)/C=C/[C@](C)(O)C[C@@H](OC(=O)C(C)C)[C@@H]12,–,805 nM (active),–
CCc1cc(CN2CC(C(=O)O)C2)sc1-c1noc(-c2ccc(Oc3ccccc3)cc2)n1,-73,–,–
COc1ccc(-n2[nH]c(=O)c3[nH]c4cc(Cl)ccc4c(=O)c3c2=O)c(C)c1,–,–,inactive
CC(=O)OC1C(=O)C2(C)C(O)CC3OCC3(OC(C)=O)C2C(OC(=O)c2ccccc2)C2(O)CC(OC(=O)C(O)C(NC(=O)c3ccccc3)c3ccccc3)C(C)=C1C2(C)C (configuration not stated),–,7.3 nM (active),–
COc1ccc(C2(O)c3ccccc3NC(=O)C2O)cc1 (configuration not stated),-5.12,–,–
COC(=O)CC1CC(c2ccc(O)cc2)=NO1 (configuration not stated),0.726,–,–
CC(C)S(=O)(=O)NC[C@H](C)c1ccc(NC(=O)c2cc(F)cc(F)c2)cc1,-6.11,–,–
Cc1cc(OCc2nnc(SC3CCCC3)n2-c2cccnc2)ccc1-c1ccc(S(C)(=O)=O)cc1,–,291 nM (active),–
Cc1[nH]c2ccccc2c1CCNC(=O)c1ccccc1F,2.26,–,–
C[C@@H]1O[C@@H](OC[C@H]2O[C@@H](OC(CCCCc3ccc(O)cc3)CCc3ccc(O)cc3)[C@H](O)[C@@H](O)[C@@H]2O)[C@H](O)[C@H](O)[C@H]1O (some centres not stated),1.77,–,–
CC1=CCC(C(C)(C)O[C@@H]2O[C@H](CO[C@@H]3O[C@@H](C)[C@H](O)[C@@H](O)[C@H]3O)[C@@H](O)[C@H](O)[C@H]2O)CC1 (some centres not stated),2.02,–,–
C=CC(C)(O)CC[C@H]1C(=C)CCC2[C@](C)(C(=O)O)CCC[C@@]21C (some centres not stated),-3.52,–,–

Compound,max response [%],Potency,outcome
CCCCc1nc2cc(/C=C/C(=O)NO)ccc2n1CCN(CC)CC,–,1840 nM (active),–
CCOc1ccc2nc(SCCN3CCOCC3)[nH]c2c1,-19.2,–,–
CC(C)C(CO)Nc1nc(Nc2ccc(C(=O)O)c(Cl)c2)c2ncn(C(C)C)c2n1 (configuration not stated),-4.16,–,–
C[C@@H]1O[C@@H](O[C@H]2[C@H](O)[C@@H](O)[C@H](OC3CCC4(C)C5CCC(C)(C(CO)OC6OC(CO)C(O)C(O)C6O)CC5=CCC4C3(C)C)O[C@@H]2CO)[C@H](O)[C@H](O)[C@H]1O (some centres not stated),4.31,–,–
Cc1ccc(NC(=O)C(=O)NC2CC(C)(C)NC(C)(C)C2)cc1,1.35,–,–
N#Cc1cnc2cnc(NCc3cccnc3)cc2c1Nc1ccc(F)c(Cl)c1,–,3660 nM (active),–
C[C@@H]1[C@H]2[C@H](O[C@@H]3O[C@H](CO)[C@@H](O)[C@H](O)[C@H]3O)OC=C(C(=O)O)[C@H]2C[C@@H]1O,-5.11,–,–
CC1(C)CCCC2(C)C(C(=O)O)=CCC12 (configuration not stated),-1.36,–,–
C/C=C/c1ccc2c(c1)[C@@H](C)[C@H](c1ccc(O)cc1)O2,1.71,–,–
COc1nc2sc(C(=O)NC3CC3)c(N)c2c(C)c1Cl,-8.8,–,–
Cc1cn(C2C=CC(CO)O2)c(=O)[nH]c1=O (configuration not stated),-22.8,–,–
COc1ccc(CNC(=O)c2cc(-c3cncc(C)c3)ncc2-c2nccs2)nc1OC,-57.9,–,–
CC(C)=CCC/C(C)=C/CCC1(C)Oc2c(c(O)cc3c2CN(C(CCC(=O)O)C(=O)O)C3=O)CC1O (configuration not stated),-4.48,–,–
CC(=O)OC[C@H]1O[C@H](O[C@]2(CO)O[C@H](CO)[C@@H](OC(=O)/C=C/c3ccccc3)[C@@H]2O)[C@H](O)[C@@H](O)[C@@H]1O,2.62,–,–
FC(F)(F)c1cc(-c2ncn(/C=C\c3nnco3)n2)cc(C(F)(F)F)c1,–,3260 nM (active),–
CNC(=O)c1ccccc1Nc1nc(Nc2ccc3c(c2OC)CCCC(N2CCN(CCO)CC2)C3)ncc1Cl (configuration not stated),–,5170 nM (active),–
